# Reference: PubChem BioAssay (Tox21)
# Inconclusive results are not listed. A number with no mark means an inactive call. Calls follow the shape of the dose curve; as a rule, active = well fitted inhibition curve with a large enough effect in the repeat runs; inconclusive = weak or mixed curves, or effect the other way; inactive = no such curve, though single readings can be large or run the other way.
# Molecular target: Nuclear receptor subfamily 1 group I member 3 (Homo sapiens) (UniProt Q14994)
# Test: qHTS assay to identify small molecule antagonists of the constitutive androstane receptor (CAR) signaling pathway (AID 1224838);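 also: HepG2 cells stably expressing hCAR with CYP2B6 luciferase reporter stimulated by CITCO; nearly all actives have a fitted effect of over 40% in size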
# Conditions: HepG2-CYP2B6-hCAR luciferase, CITCO-stimulated, 24 h; series mostly up to 92.4 µM; activity, negative = inhibition: at the top concentration
# How it was run: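 HepG2-CYP2B6-hCAR cells; 4 h pre-incubation; cpd (15 conc) + CITCO 50 nM final; 24 h, 37 C/5% CO2; ONE-Glo, luminescence.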
# % is scaled to controls: 0 for no effect and ±100 for the full control effect.
# Chain of Nuclear receptor subfamily 1 group I member 3 (Homo sapiens) (Q14994 whole entry, looked up): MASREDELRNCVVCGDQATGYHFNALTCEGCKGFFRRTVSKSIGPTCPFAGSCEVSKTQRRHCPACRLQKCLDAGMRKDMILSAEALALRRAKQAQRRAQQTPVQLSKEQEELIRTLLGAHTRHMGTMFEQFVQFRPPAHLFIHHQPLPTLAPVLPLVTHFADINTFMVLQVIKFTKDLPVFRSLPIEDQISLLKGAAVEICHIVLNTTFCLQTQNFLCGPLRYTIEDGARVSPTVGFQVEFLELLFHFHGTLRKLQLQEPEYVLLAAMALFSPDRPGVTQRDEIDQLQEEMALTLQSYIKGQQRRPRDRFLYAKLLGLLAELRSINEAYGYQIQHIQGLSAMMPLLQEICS
row,SMILES,"activity, negative = inhibition"
1,O=C(OCC1(COC(=O)c2cccnc2)CCCC(COC(=O)c2cccnc2)(COC(=O)c2cccnc2)C1O)c1cccnc1,8.6% [at 42.5 µM]
2,BrCc1cccc(Oc2ccccc2)c1,100%
3,Nc1ccc2cc(S(=O)(=O)O)cc(O)c2c1,-7.99%
4,O=C(Nc1ccc(Cl)c(Cl)c1)C1CC1,236% [at 42.5 µM]
5,COc1cc(N)ccc1C,94.7%
6,O=C(OCC(O)CO)c1ccccc1Nc1ccnc2c(C(F)(F)F)cccc12 (stereo not given),52.5% [at 42.5 µM]
7,C[C@@H]1O[C@@H](O[C@@H]2[C@@H](O)[C@H](OCCc3ccc(O)c(O)c3)O[C@H](CO[C@@H]3O[C@H](CO)[C@@H](O)[C@H](O)[C@H]3O)[C@H]2OC(=O)/C=C/c2ccc(O)c(O)c2)[C@H](O)[C@H](O)[C@H]1O,-6.45%
8,O=C(c1ccc(O)cc1)c1ccc(O)c(O)c1O,112%
9,CC(C)NCC(O)COc1cccc2[nH]ccc12 (stereo not given),14.9% [at 42.5 µM]
10,CC(CN)CC(C)(C)CCN (stereo not given),-0.454% [at 240 µM]
11,CC(N)C(=O)OC(C)(C)Cc1ccc(Cl)cc1 (stereo not given),24.2% [at 42.5 µM]
12,CC(COC(C)(C)C)OCCCO (stereo not given),-28.4%
13,c1ccc2c(c1)ccc1c3ccccc3ccc21,-14.7% [at 42.5 µM]
14,O=S(=O)(O)c1cc(O)c2ccc(Nc3ccccc3)cc2c1,-2.37%
15,C#CC(C)N(C)C(=O)Nc1ccc(Cl)cc1 (stereo not given),183%
